The results in this text go back to ChEMBL document CHEMBL4513216, “Probing the Open Global Health Chemical Diversity Library for Multistage-Active Starting Points for Next-Generation Antimalarials” (ACS Infect Dis, 2020).

The campaign covered roughly 69,000 compounds. About 8,600 (12%) showed an effect of 50% or more. The sample holds strong results, similar compounds and a random draw of the others, so the mix is not that of the screen.

The test concerns Plasmodium berghei. Put plainly: Screen against P. berghei liver stage (PbLuc), transformed with Luciferase, at 10uM. It is filed as functional, HepG2. The settings on record: tested at 10 uM.
Consider `CC(C)C(=O)N1CCN(Cc2cnn(C)c2)CC2(CC(=O)N(C)C2)C1` (stereo not drawn), for which the INHIBITION was -10.3%.

`CSCCC(=O)N1CC[C@@H](N2CCN(c3ccccc3F)CC2)[C@H](O)C1`: the INHIBITION stood at 48.9%.

For `Cc1nc(C)n(CC2CCCN2CC(=O)NCCc2cccs2)n1` (stereo not drawn), the INHIBITION stood at 43.6%.

Take `CCS(=O)(=O)CCNC(=O)NC(C)c1ccc(C)s1` (stereo not drawn): the INHIBITION turned out to be 17%.

In the case of `COc1c(CNC2CCCOc3ccc(F)cc32)c(C)nn1C` (stereo not drawn), the INHIBITION stood at -63.5%.

With `CCS(=O)(=O)N(C)CCCNCc1c(C)nn(C)c1N(C)C`, the INHIBITION turned out to be 19.15%.

Turning to `CC(C)c1cc(C(=O)N2CCN(c3ccncc3)CC2)n(C)n1`, the INHIBITION worked out at -106%.

For the compound `CC(C)(C)n1nnnc1CN(CCc1ccccc1)Cc1ccccc1`, the INHIBITION was determined as 65.7%.

As for `COC(=O)[C@H](C)NC(=O)COc1nn(C)c2nc(C)cc(C)c12`, the INHIBITION is on record as -10.2%.

Regarding `CCc1cc(O)nc(C2CCCN(Cc3ccncc3)C2)n1` (stereo not drawn), the INHIBITION is 47.1%.

Consider `O=C(Cn1nc(-c2ccc(F)cc2)oc1=O)NCCc1ccccc1`, for which the INHIBITION is 27.6%.

For `COCC(=O)N1CCCN(c2ncnc3c2CCNCC3)CC1`, the INHIBITION is listed as 11.7%.

As to `CC(NC(=O)N1CCCN(C)CC1)c1ccc(S(N)(=O)=O)cc1` (stereo not drawn), the INHIBITION is -5.22%.

Consider `Cc1cc(C(=O)Nc2cc(C3CC3)n[nH]2)c2c(C)nn(C)c2n1`, for which the INHIBITION is given as 0.991%.

For the compound `N#CC1CCN(C(=O)NCCc2ccc(Cl)s2)CC1`, the INHIBITION came to -7.31%.

With `CC(C)[C@H]1CN(c2ccncc2)C[C@@H]1NS(=O)(=O)N(C)C`, the INHIBITION stood at 76.8%.

Consider `CCOc1ccc(C(=O)CCC(=O)NCCc2nncn2CC)cc1C`, for which the INHIBITION amounted to 15%.

`Cc1ccnc(C2CN(c3ccnc(C)n3)C2)n1`: the INHIBITION was 28.6%.

Take `Cc1cnn(CC(C)NCc2csc(-c3cnn(C)c3)n2)c1` (stereo not drawn): the INHIBITION was 47.1%.

As to `CN1CCOCC12CCN(c1nncs1)CC2`, the INHIBITION is recorded as -7.24%.

`Cc1ccc(C)c(C(=O)N2CCC3(CCC(=O)N(CC(N)=O)C3)CC2)c1`: the INHIBITION was 15.2%.

As to `COCc1cncc2c1CCN(Cc1ccccn1)C2`, the INHIBITION was -13.2%.

Turning to `COCC1CCN(c2cc(C3CN(C)CCO3)nc(C)n2)CC1` (stereo not drawn), the INHIBITION was determined as 23.9%.

With `Cc1cc(C(=O)NCC2CCS(=O)(=O)C2)ccc1NC(=O)c1ccco1` (stereo not drawn), the INHIBITION is on record as 40.2%.

Consider `O=C(Nc1ccccc1)c1nn(C2CCS(=O)(=O)C2)c2c1CCCC2` (stereo not drawn), for which the INHIBITION is reported as 66.3%.

In the case of `Cc1csc(CN(C)C(=O)c2cccc(CCC(C)(C)O)c2)n1`, the INHIBITION came out at 34.9%.

As to `Cc1cnc(N2CCC3(CC(=O)N(Cc4csc(C)n4)C3)C2)nc1` (stereo not drawn), the INHIBITION is 54.7%.

On to `CCC1=N[C@@]2(CC[C@@H]3CN(CC)C[C@@H]32)C(=O)N1C`, for which the INHIBITION is reported as 23.1%.

For the compound `COc1nc2c(cc1C(=O)N1CCCOC(Cn3cccn3)C1)CCC2` (stereo not drawn), the INHIBITION worked out at 59.1%.

On to `Cc1ccc(NC2CCN(C(=O)CCCc3cccs3)CC2)nn1`, for which the INHIBITION is -3.7%.

`O=C(COCC(F)(F)F)NS(=O)(=O)c1ccc2c(c1)OCCCO2`: the INHIBITION was found to be 63.5%.

`CCN(CC)C(=O)C1CCC2(CCNCC2)O1` (stereo not drawn): the INHIBITION was determined as 57.9%.

Take `Cc1ccc(N2CCCN(C(=O)CCc3ccsc3)CC2)nn1`: the INHIBITION is 1.04%.

For the compound `CN1CCC(c2cccc(-c3ccc(C(=O)O)cc3)n2)CC1`, the INHIBITION was 15.5%.

Consider `COc1cccc(CCC2CCCN(C(=O)C3=NN(C)C(=O)CC3)C2)c1` (stereo not drawn), for which the INHIBITION came out at 3.47%.

With `Cc1cc(C)c(CNC(=O)N2CCCC2c2cccc(F)c2)c(=O)[nH]1` (stereo not drawn), the INHIBITION came out at 27.8%.

`O=S(=O)(N1CCCCCC1)N1CCCN(CC2CCCO2)CC1` (stereo not drawn): the INHIBITION worked out at 9.57%.

As to `N#Cc1cc(C(F)(F)F)ccc1NCC1CCS(=O)(=O)CC1`, the INHIBITION is 56.4%.

Turning to `Cc1csc(C2CCCCN2C(=O)c2cc(C3CC3)[nH]n2)n1` (stereo not drawn), the INHIBITION is recorded as 13.6%.

As to `CCC(C)(COc1ncccc1Cl)NCC(=O)NCC(C)C` (stereo not drawn), the INHIBITION is 57.4%.

For `Cc1nc(CNc2ccccc2CCC(F)(F)F)cs1`, the INHIBITION is reported as -13.6%.

Turning to `COc1ccc(OCCN(C)Cc2nc3c(cnn3C)c(=O)[nH]2)cc1`, the INHIBITION came out at 38.8%.

Take `Cc1cc(C2CCCN(Cc3nc(Cc4ccccc4)no3)C2)n[nH]1` (stereo not drawn): the INHIBITION is reported as 79.7%.

As for `CN(C)C(=O)N1CCC(C(=O)N2CCOC(CC3CCCCC3)C2)CC1` (stereo not drawn), the INHIBITION was 22.2%.

Take `COCCC(=O)Nc1cnn(COc2ccc(F)cc2Cl)c1`: the INHIBITION was found to be 50.4%.

In the case of `Cc1ccc2nc(CN3CCCCC3C(=O)N3CCOCC3)cn2c1` (stereo not drawn), the INHIBITION is 20%.

As to `Cc1ccc(C(=O)N(C)Cc2cc(C)on2)cn1`, the INHIBITION is listed as 21.5%.

Turning to `COc1ccccc1CN1CC[C@]2(C[C@@H](OC)CO2)C1`, the INHIBITION is -79.4%.

With `COc1cc(F)ccc1-c1cc(N)ccn1`, the INHIBITION stood at 49.6%.

`COc1cc(CN2CCC3(CC2)[C@H](O)C[C@@H]3OCCO)ccc1F`: the INHIBITION amounted to 51.1%.

On to `CCc1nccn1-c1cccc(C2CCN(C(=O)COC)CC2)n1`, for which the INHIBITION came out at 20.8%.

In the case of `COCC(=O)N1CCc2ncc(Cn3cncn3)n2CC1`, the INHIBITION was 15.9%.

Take `O=C(c1ccsc1)N1CCC2(CCN(Cc3ccccn3)C2=O)C1` (stereo not drawn): the INHIBITION was found to be -5.08%.

As for `CC(C)c1csc(C2CCCN(C(=O)c3ccc[nH]3)C2)n1` (stereo not drawn), the INHIBITION amounted to 59.1%.

Take `COc1ccc(NC(=O)c2cnc(C3CCN(C(C)=O)C3)nc2C)cc1` (stereo not drawn): the INHIBITION is 25.55%.

`COCCN1CCC2(CC1)CC(NC(=O)CN(C)C)c1ccccc1O2` (stereo not drawn): the INHIBITION came out at 54.3%.

As to `Cc1cc(C(=O)N2CCCCC2c2nc(C)cs2)[nH]n1` (stereo not drawn), the INHIBITION is recorded as 35.7%.

With `Cc1csc(CN(C)C(=O)Nc2cnn(CC3CCCO3)c2)n1` (stereo not drawn), the INHIBITION is 0.825%.
